Source: PubChem BioAssay
This excerpt belongs to a sample that is enriched for hits.
Pf Dd2 growth – blocks in vitro growth of P. falciparum Dd2; P. falciparum Dd2 growth, SYBR Green, 72 h; Potency, µM (doses to about 28.9 µM), without a hit: at the highest dose activity, negative = inhibition, actives largely listed as inhibitors; 120,000 compounds, 4.3% hits; active = well fitted inhibition curve with a large enough effect;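 also: plate controls were DMSO vehicle for no effect and reference drug for full effect; nearly all actives have a fitted effect of over 65% in size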
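Infected erythrocytes (Dd2, 0.3% parasitemia, 2.5% hematocrit final) are added to compound in RPMI-1640/Albumax II medium, grown 72 h at 37C in low oxygen, then lysed with saponin/Triton-X containing SYBR Green and read by fluorescence.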
Active calls of the source: *; ! = not confirmed by another sample; [ ] = dose if it differs, or a comment. Potency is read from the fitted curve at half-maximal effect.

How did CN(C)c1ccc(CN2CCC3(C2)C(=O)N(Cc2ccccc2)c2ccccc23)cc1 (stereo not given) do in these assays?
Pf Dd2 growth: -29%

How did O=C(CN1C(=O)NC2(CCCCC2)C1=O)NC1CCCC1 do in these assays?
Pf Dd2 growth: -24%

Results for Cn1ncc2c(C(=O)NCC3CC3)cc(-c3cccnc3)nc21 ?
Pf Dd2 growth: 13µM*

How did COC[C@H]1CCCN1[C@@H]1[C@H](O)[C@H](CO)O[C@@H]1CN(Cc1ccc(F)cc1)Cc1ccc(F)cc1 do in these assays?
Pf Dd2 growth: 4.5µM*

Results for CCOC(=O)N1CCC(NC(=O)c2cnn(-c3cccc(Cl)c3C)c2C2CCN(C(=O)OC(C)(C)C)CC2)CC1 ?
Pf Dd2 growth: inactive

How did O=C(NCc1ccccn1)C1CCN(C(=O)N2CC3CC(C2)[C@H]2CCCC(=O)N2C3)CC1 (stereo not given in full) do in these assays?
Pf Dd2 growth: -25%

How did COc1ccc(Nc2cc(C(=O)NCCCN3CCN(c4ccccc4F)CC3)c3ccccc3n2)c(OC)c1 do in these assays?
Pf Dd2 growth: 10µM*

Results for COc1ccc(Cl)cc1NC(=O)c1sc2nc3n(c(=O)c2c1C)CCC3 ?
Pf Dd2 growth: 6%

What do the screens show for `COc1ccc(NC(=O)C(c2ccc(C)cc2)N(C)C(=O)/C=C\c2ccc3c(c2)OCO3)cc1` (stereo not given)?
Pf Dd2 growth: -25%

How did CCN(C(=O)CC1COc2ccc(C(=O)N3CCOCC3)cc2N1C)C(C)C (stereo not given) do in these assays?
Pf Dd2 growth: 2%

Results for COc1cc(C)ccc1OCCSc1nc(-c2cccc(C)c2)nc2cc(=O)[nH]n12 ?
Pf Dd2 growth: -1%

How did Cc1cccc(C)c1NC(=O)c1ccc2c(c1)N(Cc1cccc(Cl)c1)C(=O)c1ccccc1S2=O (stereo not given) do in these assays?
Pf Dd2 growth: -16%

What do the screens show for `Cc1cnc(C(=O)N2CCC3(CC2)CC(N(Cc2ccc(F)cc2)C2CC2)CCO3)cn1` (stereo not given)?
Pf Dd2 growth: -6%

Results for CCn1c(CN2CCOCC2)nc2cc(NC(=O)c3ccc([N+](=O)[O-])cc3)ccc21 ?
Pf Dd2 growth: -2%

What do the screens show for `COC(=O)c1ccc(NC(=O)N2CCn3nnc(CCC(=O)N4CCCC4)c3C2)cc1`?
Pf Dd2 growth: inactive

What do the screens show for `CN(C)[C@H]1CCN(C(=O)c2ccc(S(N)(=O)=O)cc2)C[C@H]1CCC(=O)O`?
Pf Dd2 growth: -5%

Results for COCCNC(=O)c1cc2c(Cl)nc3ccc(C)cc3c2s1 ?
Pf Dd2 growth: -10%

Results for COCCCNC(=O)C(NC(=O)C1CC1)C1CCN(C(=O)c2ccc(C)cc2)CC1 (stereo not given) ?
Pf Dd2 growth: -2%

What do the screens show for `CC1(c2ccccc2)CCCN(Cc2nnc(-c3cccnc3)o2)C1` (stereo not given)?
Pf Dd2 growth: inactive

Results for Cc1ccc(NC(=O)N2CC(C(=O)N(C)C)C3(CCOCC3)C2)c(Cl)c1 (stereo not given) ?
Pf Dd2 growth: 3%

Results for COc1ccc(C2=CC(c3ccccc3F)n3ncc(C(=O)Nc4ccc(C)cc4)c3N2)cc1 (stereo not given) ?
Pf Dd2 growth: 7.9µM*

How did Cc1cc(C)cc(NS(=O)(=O)c2ccc3[nH]cc(C(=O)NCCc4ccccc4)c(=O)c3c2)c1 do in these assays?
Pf Dd2 growth: 37%

How did COc1ccc(-c2cc3ncc(C(=O)c4cc([N+](=O)[O-])ccc4O)cn3n2)cc1 do in these assays?
Pf Dd2 growth: -4%

What do the screens show for `CCc1ccc(N2CCn3c2nc2c3c(=O)n(Cc3c(F)cccc3Cl)c(=O)n2C)cc1`?
Pf Dd2 growth: 28%

Results for CN1C[C@H](NCC2CC2)CCC[C@@H](C(=O)NCc2cc(F)cc(F)c2)CC1=O ?
Pf Dd2 growth: -21%[44.1 µM]

How did COc1cccc(-c2nnc(SCC(=O)N(C)C3CCCCC3)o2)c1 do in these assays?
Pf Dd2 growth: 0%

Results for Cc1cccc(C)c1NC(=O)Cn1c(SCC(=O)NCc2ccccc2)nc2ccccc21 ?
Pf Dd2 growth: 9%

How did CNC(=O)[C@@H]1CN(C(=O)c2sccc2C)C[C@H]1c1n[nH]c(C)n1 do in these assays?
Pf Dd2 growth: 3%

How did CCN(CC)S(=O)(=O)c1ccc(NC(=O)c2cc3ccc4cccnc4c3[nH]2)cc1 do in these assays?
Pf Dd2 growth: 11µM*

What do the screens show for `Cc1ccccc1OCC(=O)Nc1ccc(OCc2cc(=O)n3ccccc3n2)cc1`?
Pf Dd2 growth: 6%

Results for Cc1ccc(C(=O)NCc2nc(-c3ccccc3)no2)cc1N1CCNC1=O ?
Pf Dd2 growth: -23%

How did COc1ccc(-n2nc(C3CCN(Cc4ccc(C)cc4)CC3)[nH]c2=O)cc1 do in these assays?
Pf Dd2 growth: 13µM*!

Results for O=C(c1ccc(Cl)cc1)N1CC2(CCN(C3COC3)CC2)Cc2ccccc21 ?
Pf Dd2 growth: 10%

Results for COc1ccc(C2N=C(N)Nc3nc4ccccc4n32)c(OC)c1OC (stereo not given) ?
Pf Dd2 growth: -20%

Results for CCCN1C(=O)c2[nH]nc(-c3ccccc3)c2C1c1cccc(O)c1 (stereo not given) ?
Pf Dd2 growth: -19%

Results for Cc1cnc(CC2CCCN(S(=O)(=O)c3ccc4c(c3)OCCO4)C2)n1C(C)C (stereo not given) ?
Pf Dd2 growth: -17%

What do the screens show for `O=C(Cc1c[nH]c2ncc(-c3ccc(Oc4ccccc4)cc3)cc12)N1CCOCC1`?
Pf Dd2 growth: -3%[44.1 µM]

What do the screens show for `CCOC(=O)c1[nH]c2c(c1Cc1ccccc1C)C(=O)CC(c1cc(OC)ccc1OC)C2` (stereo not given)?
Pf Dd2 growth: 5µM*

What do the screens show for `Cn1cc(CN2C[C@@H]3C[C@H](C2)c2ccc(NS(=O)(=O)c4cccc(F)c4)c(=O)n2C3)c2ccccc21`?
Pf Dd2 growth: -2%

How did Cc1cc(C)cc(-n2c(SCC(=O)NCc3ccc(F)cc3)nc3c([nH]c4ccccc43)c2=O)c1 do in these assays?
Pf Dd2 growth: 11µM*

What do the screens show for `Cc1[nH]c2ccc(C(=O)N3CC[C@@](C)(O)[C@@H](O)C3)cc2c1C`?
Pf Dd2 growth: -8%

What do the screens show for `CN(C)CC(O)COc1ccc(CN2CCC(N3CCOC3=O)CC2)cc1` (stereo not given)?
Pf Dd2 growth: 14%

Results for CCn1cc(C(=O)NCCCN(CC(C)C)CC(C)C)c(=O)c2cc(S(=O)(=O)N3CCc4ccccc4C3)ccc21 ?
Pf Dd2 growth: 2%

Results for CCOc1ccc(NC(=O)Cn2c(=O)oc3cc(S(=O)(=O)N4CCCCCC4)ccc32)cc1 ?
Pf Dd2 growth: 3%

Results for O=C(Cn1ccn2nc(-c3ccc(F)cc3)c(CO)c2c1=O)Nc1ccc2c(c1)OCCO2 ?
Pf Dd2 growth: 1%

How did COc1ccc(CN2CC[C@H](c3nnc(-c4ccncc4)o3)C2)cc1 do in these assays?
Pf Dd2 growth: inactive

How did COc1ccccc1-c1cc2nc(C)c(CCC(=O)NCCc3ccc(SC)cc3)c(C)n2n1 do in these assays?
Pf Dd2 growth: 13µM*

Results for CNCCN1C(=O)CC[C@H]2CN(C(=O)Cc3c(C)nc(N)nc3C)CC[C@H]21 ?
Pf Dd2 growth: -1%

Results for Cc1cc(-c2nc(-c3c(C)noc3C)cc3cc(C)oc23)ccn1 ?
Pf Dd2 growth: 11µM*

Results for O=C(Nc1ccccc1)N1CCC(c2nn(-c3ccc(Cl)cc3)c(=O)[nH]2)CC1 ?
Pf Dd2 growth: inactive

How did C#CC(C)(C)NS(=O)(=O)c1cc(-c2nnc(Nc3ccc(C)cc3)c3ccccc23)ccc1C do in these assays?
Pf Dd2 growth: 5µM*

What do the screens show for `Cc1ccc(Cl)cc1N1CCN(C(=O)c2cc3c(=O)n(C)c4ccccc4c3s2)CC1`?
Pf Dd2 growth: 32%[5.79 µM]

How did CCNC(=O)c1ccccc1-c1ccc(S(=O)(=O)N(CC)CC)cc1 do in these assays?
Pf Dd2 growth: -21%

Results for CC1=C[C@@H](CNCc2ccco2)[C@H](C(C)C)C[C@H]1Cc1nnc(C(C)(C)C)o1 ?
Pf Dd2 growth: 13µM*
